Source: PubChem BioAssay (NCI)
Several values for one entry are separate records, joined by “and”; a condition that tells them apart may be missing. Equal entries are not always repeated. Compounds without any hit were thinned out: in the full panel of roughly 83,000, 20% have a hit.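 Method: cells in 96-well plates; compound added at one concentration; 48 h incubation; percent growth measured; values under 10 scored active.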 Activity calls are given as the source filed them.

Key:
Experiment in all cases: NCI-60 one-dose screen, 48 h (100 = growth as untreated, 0 = no growth, -100 = all killed)
Details in all cases: 10 µM unless noted
[1] = tested on: HCT-15 colon
[2] = tested on: HT29 colon
[3] = tested on: SNB-75 CNS
[4] = tested on: SNB-19 CNS
[5] = tested on: U251 CNS
[6] = tested on: PC-3 prostate
[7] = tested on: SK-MEL-5 melanoma
[8] = tested on: UACC-62 melanoma
[9] = tested on: LOX IMVI melanoma
[10] = tested on: SK-MEL-28 melanoma

Measured: growth

CCCCCCCCCCCCCCCCOP(=O)([O-])OCC[N+](C)(C)C
active: [1] 1.44% | [2] -14% | [4] -13.3% | [5] 8.3% | [6] -22.1%
inactive: [3] 44.2% | [7] 59.1% | [8] 37.6% | [9] 27.8% | [10] 98.3%

O=C(/C=C\c1ccccc1)N1c2ccccc2CC1c1c[nH]c2ccccc12 (stereo unspecified)
inactive: [1] 55.7% | [2] 21.8% | [3] 62.4% | [4] 85.8% | [5] 74.1% | [6] 53.6% | [7] 87.6% | [8] 48.9% | [9] 67.9% | [10] 88.8%

Cc1ccc2c(ccc3c[n+]4c5ccccc5ccc4n32)c1
inactive: [1] 79.6% | [9] 22.5%
active: [2] 8.52% | [3] 8.15% | [4] 2.91% | [5] -12.4% | [6] 8.46% | [7] -81% | [8] -48.9% | [10] -28.1%

CCC(=O)Sc1ccccc1C(=O)Nc1ccc(Cl)cc1
inactive: [1] 46% | [2] 17% | [3] 76.7% | [4] 76.1% | [5] 36.5% | [6] 66.9% | [7] 25.2% | [8] 54.1% | [10] 49.8%

CC1OC(OC2C(OC3CCC4(C)C(CCC5(C)C4CC=C4C6CC(C)(C)CCC6(CO)C(O)CC45C)C3(C)C)OC(C(=O)O)C(OC3OC(COC4OC(CO)C(O)C(O)C4O)C(O)C(O)C3O)C2O)C(O)C(O)C1O (stereo unspecified)
active: [1] -47.8% | [2] -44.6% | [3] -84.1% | [4] -87.6% | [5] -80.4% | [6] -74.3% | [7] -94.3% | [8] -69.7% | [10] -79%

CN(C)c1ccc(N=Nc2cccc3ccccc23)cc1
inactive: [1] 93.1% | [2] 93.5% | [3] 76.4% | [4] 100% | [5] 88.6% | [6] 75.9% | [7] 93.9% | [8] 84.2% | [10] 103%

NC(=S)N/N=C/c1ccc(Cl)s1
inactive: [1] 101% | [2] 108% | [3] 108% | [4] 101% | [5] 101% | [6] 101% | [7] 97.2% | [8] 101% | [10] 108%

O=C1NC(=O)/C(=C/C=C/c2ccccc2)S1
active: [8] 1.33%
inactive: [1] 54.1% | [2] 56.6% | [3] 59.7% | [4] 28.3% | [5] 17.1% | [6] 87.5% | [7] 25% | [10] 84.6%

O=C(/C=C\c1cc(Br)ccc1O)/C=C/c1cc(Br)ccc1O
active: [1] 0% | [2] -54.2% | [3] -8.46% | [4] -52.7% | [5] -82.6% | [6] -16% | [7] -87.5% | [8] -67.5% | [10] -66.9%

Cc1ccc(NS(=O)(=O)c2ccc(C)cc2)cc1
inactive: [1] 101% and 104% | [2] 101% and 90.4% | [3] 87.7% and 102% | [4] 106% and 102% | [5] 96.9% and 86.6% | [6] 97.7% and 94% | [7] 97.8% and 95.3% | [8] 91% and 99.2% | [10] 116% and 110%

Oc1c(Cl)c2ccccc2c2ccccc12
inactive: [1] 112% | [2] 103% | [3] 88.2% | [4] 99.1% | [5] 113% | [6] 97.5% | [7] 101% | [8] 107% | [10] 108%

CC(=Nc1ccc(N(C)C)cc1)c1ccccc1
inactive: [1] 68.5% | [2] 35.2% | [3] 86% | [4] 45% | [5] 27.2% | [6] 37.8% | [7] 54.6% | [8] 68% | [10] 65.4%

COC(=O)c1nc(=S)[nH]c(C(=O)OC)c1C(=O)c1ccccn1
active: [7] -26.2%
inactive: [1] 16.8% | [2] 34.5% | [3] 57.2% | [4] 43.1% | [5] 31% | [6] 31.1% | [8] 11.9% | [10] 38.1%

CN(C)c1ccc(/C=N/N=C(\C#N)[S][Sn]([Cl])([c]2ccccc2)[c]2ccccc2)cc1
inactive: [2] 19.2% | [4] 89.6% | [5] 57.3% | [6] 68.6% | [7] 37% | [8] 34.7%
active: [1] -30.6% | [3] 8.38% | [10] -48.7%

Cc1ccnc2c1ccc1c(C)ccnc12
inactive: [1] 20.9% | [2] 17.7% | [3] 52.4% | [4] 21.9% | [6] 22% | [7] 18.3% | [10] 20.7%
active: [5] 7.48% | [8] 2.66%

CCC(CC)COC(=O)c1ccc(O)c(O)c1
inactive: [1] 49.2% | [2] 96.8% | [3] 75% | [4] 74.6% | [5] 50.9% | [6] 33.8% | [7] 83.3% | [8] 76.8% | [10] 95.1%

O=C(Nc1ccccc1)c1cc(Cl)ccc1O
active: [7] 7.81%
inactive: [1] 64.1% | [2] 89% | [3] 64% | [4] 41.3% | [5] 59.1% | [6] 66.5% | [8] 34.1% | [10] 55.7%

O=C(Nc1ccc(F)cc1)ON=C1CCCCC1
inactive: [1] 97% [100 µM] | [2] 103% [100 µM] | [3] 85% [100 µM] | [4] 94% [100 µM] | [5] 102% [100 µM] | [6] 89.5% [100 µM] | [7] 99.6% [100 µM] | [8] 54.5% [100 µM] | [10] 108% [100 µM]

NC(N)=N/N=C/c1ccc([N+](=O)[O-])o1
inactive: [1] 68.1% | [2] 33.2% | [3] 106% | [4] 99.9% | [5] 80.8% | [6] 90% | [7] 90.4% | [8] 92.9% | [10] 114%

Nc1ncnc2c1ncn2C1OC(CO)C(O)C1O (stereo unspecified)
inactive: [1] 109% and 33.5% and 105% | [2] 109% and 35.6% and 98.4% | [3] 99.1% and 50.2% and 91.3% | [4] 106% and 67.8% and 100% | [5] 107% and 92.7% and 104% | [6] 81.4% and 29.8% and 98.9% | [7] 107% and 103% and 102% | [8] 110% and 82.7% and 101% | [10] 116% and 124% and 125%

Cc1ccc2nc(C[n+]3ccc4ccccc4c3)ccc2c1
active: [7] -31.1%
inactive: [1] 99% | [2] 37.3% | [3] 58.9% | [4] 46.5% | [5] 42.1% | [6] 38.5% | [8] 69.8% | [10] 63.5%

CCC(CCCN(CC)CCc1ccccc1)OC(=O)c1cc(OC)c(OC)c(OC)c1 (stereo unspecified)
inactive: [1] 89.8% | [2] 57.3% | [3] 65.3% | [4] 92.3% | [5] 90.8% | [6] 82.4% | [7] 91.3% | [8] 90.7% | [10] 98.5%

CC(=O)Nc1cccc2cc(O)ccc12
inactive: [1] 112% and 107% and 99.9% | [2] 115% and 107% and 95.8% | [3] 91.4% and 101% and 75.3% | [4] 106% and 94.8% | [5] 108% and 102% and 101% | [6] 104% and 96.3% and 80.3% | [7] 113% and 117% and 106% | [8] 96.3% and 90.9% and 96.9% | [10] 110% and 111% and 104%

N#CSCc1ccc(CSC#N)c(Cl)c1
inactive: [1] 37.1% | [2] 34.7% | [3] 32.2% | [4] 84% | [5] 85.8% | [6] 81.6% | [7] 65.2% | [8] 72.2% | [10] 83.3%

CCN1/C(=C\c2cc[n+](CC)c3ccccc23)C=Cc2ccccc21
active: [2] 8.56% | [7] -74.4% | [8] -21.4% | [10] 3%
inactive: [1] 29.7% | [3] 14.3% | [4] 17.1% | [5] 17% | [6] 11.4%

CCOC(=O)c1c(C)[nH]c(CO)c1C
inactive: [1] 106% | [2] 96.4% | [3] 101% | [4] 98.4% | [5] 99% | [6] 98.1% | [7] 99.1% | [8] 93.4% | [10] 103%

Cn1c2ccccc2c2nnc(N/N=C/c3ccccn3)nc21
active: [7] -44.1% | [8] -6.2%
inactive: [1] 27.6% | [2] 37% | [3] 31% | [4] 26.1% | [5] 14.2% | [6] 28.4% | [10] 18.5%
